The text below walks through data of PubChem BioAssay (Tox21).

The nature of assay [1]: Nuclear factor erythroid 2-related factor 2/antioxidant responsive element (Nrf2/ARE) small molecule agonists: qHTS cell viability counter screen in human keratinocytes (AID 1919968; active = well fitted curve in the direction sought with a large enough effect in the repeat runs; an effect the other way counts as inactive or inconclusive; also: nearly all actives have a fitted effect of over 55% in size; also: potency is read from the fitted curve at half-maximal effect). A digest of the protocol:
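Seed 1,500 KeratinoSens cells per well, then incubate 5 h at 37 C/5% CO2. Add compounds in DMSO and incubate 23 h. Add CellTiter-Fluor, wait 1 h and read fluorescence.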

The nature of assay [2]: Nuclear factor erythroid 2-related factor 2/antioxidant responsive element (Nrf2/ARE) small molecule agonists: luciferase reporter gene qHTS assay in human keratinocytes (AID 1919969; also: nearly all actives have a fitted effect of over 35% in size; also: potency is read from the fitted curve at half-maximal effect). (In general: A reporter such as luciferase makes a cellular process visible.)
Assay [3] concerns the target KiSS-1 receptor (Homo sapiens) (UniProt Q969F8). The assay can be described thus: Human kisspeptin (KISS1R) small molecule agonists, calcium flux assay in KISS1R-HEK293 cells (AID 1920064; active = well fitted curve in the direction sought with a large enough effect in the repeat runs; an effect the other way counts as inactive or inconclusive). In outline:
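Cells plated and incubated 18 h; dye added, 1 h at 37 C; compounds in DMSO pinned in; signal read at 480/540 nm every second for 3 min. Each compound tested at 15 concentrations in triplicate.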
In general terms: A change in cytosolic calcium serves as a functional read-out for many receptors and channels.

Assay [4] can be described thus: G protein-coupled receptor (GPCR) small molecule agonists, calcium flux assay: HEK293 wild type cell line counter screen (AID 1920065). A digest of the protocol: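 Counter-screen of the Tox21 10K library for non-specific calcium release: dye-loaded cells received compounds in DMSO and were monitored by kinetic fluorescence (480/540 nm, 3 min). Fifteen concentrations, run in triplicate.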

Assay [5] can be described thus: p53 small molecule agonists, cell-based qHTS assay with human liver microsomes (AID 1963577). A digest of the protocol:
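p53RE-bla reporter cells were pre-incubated 5 h at 37 C, then treated with compounds plus human liver microsomes (0.5 mg/mL final) and NADPH (0.5 mg/mL final) for 16 h at 37 C. Beta-lactamase activity was read by LiveBLAzer fluorescence after 2 h at room temperature.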

The nature of assay [6]: p53 small molecule agonists, cell-based qHTS assay with rat liver microsomes (AID 1963578). In outline:
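p53RE-bla cells were exposed to compounds together with rat liver microsomes (0.5 mg/mL final) and NADPH (0.5 mg/mL final) for 16 h at 37 C, then read by LiveBLAzer beta-lactamase fluorescence after 2 h at room temperature.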
For orientation: Quantitative high-throughput screening tests each substance at several concentrations.

Assay [7] in a line: p53 small molecule agonists, cell-based qHTS assay with rat liver microsomes: qHTS cell viability counter screen (AID 1963580). Also: nearly all actives have a fitted effect of over 45% in size. A digest of the protocol:
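Viability is assessed in parallel with the p53 reporter read: HCT-116 p53RE-bla cells receive compounds plus rat microsomes and NADPH (0.5 mg/mL final apiece), incubate 16 h at 37 C, and then CellTiter-Glo luminescence is recorded.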

The nature of assay [8]: p53 small molecule agonists, cell-based qHTS assay: qHTS cell viability counter screen (AID 1963581). Also: nearly all actives have a fitted effect of over 45% in size. In outline:
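Cells: HCT-116 with p53 response element-driven beta-lactamase. Treatment: 16 h, 37 C, compounds in DMSO. Read: CellTiter-Glo luminescence after 30 min RT.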

Assay [9] in a line: p53 small molecule agonists, cell-based qHTS assay (AID 1963582; active = well fitted activation curve with a large enough effect in the signal ratio in the repeat runs, not every such curve was filed as active; the % refers to the signal ratio; also: potency is read from the fitted curve at half-maximal effect). A digest of the protocol:
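Quantitative HTS in p53RE-bla cells: after a 5 h settling period, compounds delivered in DMSO were left on cells for 16 h at 37 C, and reporter induction was measured as fluorescence following 2 h substrate loading.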

The target of assay [10] is 5-hydroxytryptamine receptor 2A (Homo sapiens) (UniProt P28223). Briefly: 5-hydroxytryptamine receptor 2A (HTR2A) small molecule antagonists, cell-based qHTS assay (AID 1963586). Also: nearly all actives have a fitted effect of over 45% in size. A digest of the protocol: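 Antagonist-mode intracellular calcium assay: DOI (4 nM) added after 5 min compound pre-incubation at room temperature to dye-loaded HTR2A-CHO cells. Fluorescence followed for 3 min, sampled every second.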
Sequence of 5-hydroxytryptamine receptor 2A (Homo sapiens) (P28223 whole entry, looked up): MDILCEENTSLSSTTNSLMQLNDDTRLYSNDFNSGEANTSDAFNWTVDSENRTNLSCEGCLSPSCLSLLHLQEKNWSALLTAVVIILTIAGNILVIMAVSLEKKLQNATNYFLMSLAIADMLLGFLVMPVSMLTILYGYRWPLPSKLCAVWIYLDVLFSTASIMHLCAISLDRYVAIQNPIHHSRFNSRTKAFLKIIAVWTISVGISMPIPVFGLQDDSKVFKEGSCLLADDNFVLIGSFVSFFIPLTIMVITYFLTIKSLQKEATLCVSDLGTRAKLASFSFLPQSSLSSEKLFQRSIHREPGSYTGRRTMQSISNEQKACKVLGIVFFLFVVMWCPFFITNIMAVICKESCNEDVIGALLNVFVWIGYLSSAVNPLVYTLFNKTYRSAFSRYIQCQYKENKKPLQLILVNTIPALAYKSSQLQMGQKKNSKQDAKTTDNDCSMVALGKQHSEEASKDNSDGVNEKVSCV

Assay [11] shares this target. The assay can be described thus: 5-hydroxytryptamine receptor 2A (HTR2A) small molecule agonists, cell-based qHTS assay (AID 1963587). Also: nearly all actives have a fitted effect of over 30% in size. Also: potency is read from the fitted curve at half-maximal effect. A digest of the protocol: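 CHO cells stably expressing human HTR2A, plated 18 h, loaded with calcium dye 1 h at 37 C. Agonist mode: compounds added and intracellular calcium fluorescence recorded kinetically for 2 min at 1 sec intervals.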

Assay [12] addresses Muscarinic acetylcholine receptor M1 (Homo sapiens) (UniProt P11229). The assay can be described thus: Cholinergic receptor muscarinic 1 (CHRM1) small molecule antagonists, cell-based qHTS assay (AID 1963588). Also: nearly all actives have a fitted effect of over 40% in size. A digest of the protocol: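 CHRM1-CHO calcium-flux assay, antagonist mode. Cells were seeded 18 h, dye-loaded 1 h at 37 C and given compound for 5 min at RT, then acetylcholine was added at 50nM. FDSS fluorescence was read 3 min; 15 concentrations, three runs.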

The nature of assay [13]: cAMP Responsive Elements (CRE) small molecule agonists, cell-based qHTS assay (AID 1963590). A digest of the protocol: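 Agonist mode qHTS in CRE-bla HEK 293T cells: compounds dosed from DMSO for 3 h at 37 C/5% CO2, followed by LiveBLAzer B/G FRET substrate for 2 h at room temperature.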
Assay [14] is described as follows: cAMP Responsive Elements (CRE) small molecule antagonists, cell-based qHTS assay (AID 1963591; active = well fitted inhibition curve with a large enough effect in the signal ratio in the repeat runs, not every such curve was filed as active; the % refers to the signal ratio). In outline:
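Antagonist mode: test compounds are co-incubated with the adenylyl cyclase activator NKH477 (0.25 uM final) on CRE-bla HEK293T cells for 3 h at 37 °C, followed by LiveBLAzer substrate loading.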

Assay [15] concerns the target Beta-2 adrenergic receptor (Homo sapiens) (UniProt P07550). The assay can be described thus: Adrenergic beta2 receptor (ADRB2) small molecule antagonists, cell-based qHTS assay (AID 1963592). Also: series mostly up to about 92 µM; nearly all actives have a fitted effect of over 50% in size. In outline:
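Cells (CHO, stable ADRB2 overexpression) incubated 18-20hr at 37C; compounds added from DMSO; agonist mix (1nM isoproterenol, 100uM IBMX, 25uM Ro-20-1724) added; 0.5hr RT; d2-cAMP and anti-cAMP-cryptate added; 1hr RT; 665/615 nm read.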

Assay [16] addresses D(2) dopamine receptor (Homo sapiens) (UniProt P14416). Briefly: Dopamine D2 receptor (DRD2) small molecule agonists, cell-based qHTS assay (AID 1963594). Also: nearly all actives have a fitted effect of over 35% in size. In outline:
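HEK293 cells stably expressing human DRD2, pre-treated with PDE inhibitor Ro20-1724 (0.1 mM final) and compound 10 min at room temperature, then stimulated with NKH477 (200nM […]) for 30 min. cAMP read by HTRF (665/620 nm).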

For assay [17] the target is unchanged. Briefly: Dopamine D2 receptor (DRD2) small molecule antagonists, cell-based qHTS assay (AID 1963595; active = well fitted inhibition curve with a large enough effect in the signal ratio in the repeat runs, with a control signal flat; the % refers to the signal ratio; also: potency is read from the fitted curve at half-maximal effect). In outline:
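Cells were plated and grown for 24 h at 37 °C. Ro20-1724 (0.1 mM final) went in first, then compound for 10 min. NKH477 (200 nM) with quinpirole (12 nM) followed for 30 min at RT, then HTRF detection reagents for 1 h.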

Assay [18] has as its target Gonadotropin-releasing hormone receptor (Homo sapiens) (UniProt P30968). Briefly: Human gonadotropin-releasing hormone receptor (GnRHR) small molecule agonists, calcium flux assay in GnRHR-HEK293 cells (AID 1920063). Also: nearly all actives have a fitted effect of over 35% in size. Also: potency is read from the fitted curve at half-maximal effect. A digest of the protocol: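 Cells: HEK293 stably expressing human GnRHR. Steps: overnight (18 h) culture, 1 h calcium dye loading at 37 C, compound addition, kinetic fluorescence read at 480/540 nm. Each compound tested at 15 concentrations in triplicate.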

Assay [19] is described as follows: p53 small molecule agonists, cell-based qHTS assay with human liver microsomes: qHTS cell viability counter screen (AID 1963579). Also: nearly all actives have a fitted effect of over 45% in size. Also: potency is read from the fitted curve at half-maximal effect. A digest of the protocol:
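p53RE-bla cells (4,000/well) were pre-incubated 5 h at 37 C, then given compounds in DMSO plus human liver microsomes (0.5 mg/mL final) and NADPH (0.5 mg/mL final) for 16 h at 37 C. Viability was read by CellTiter-Glo luminescence.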

The target in assay [20] is Muscarinic acetylcholine receptor M1 (Homo sapiens) (UniProt P11229). The assay can be described thus: Cholinergic receptor muscarinic 1 (CHRM1) small molecule agonists, cell-based qHTS assay (AID 1963589). Also: nearly all actives have a fitted effect of over 35% in size. Also: potency is read from the fitted curve at half-maximal effect. In outline: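 Agonist-mode qHTS in CHO cells stably carrying human muscarinic M1. Intracellular calcium is tracked by fluorescence every second after compound transfer; each compound runs at 15 concentrations in three independent runs.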
Sequence of Muscarinic acetylcholine receptor M1 (Homo sapiens) (P11229 whole entry, looked up): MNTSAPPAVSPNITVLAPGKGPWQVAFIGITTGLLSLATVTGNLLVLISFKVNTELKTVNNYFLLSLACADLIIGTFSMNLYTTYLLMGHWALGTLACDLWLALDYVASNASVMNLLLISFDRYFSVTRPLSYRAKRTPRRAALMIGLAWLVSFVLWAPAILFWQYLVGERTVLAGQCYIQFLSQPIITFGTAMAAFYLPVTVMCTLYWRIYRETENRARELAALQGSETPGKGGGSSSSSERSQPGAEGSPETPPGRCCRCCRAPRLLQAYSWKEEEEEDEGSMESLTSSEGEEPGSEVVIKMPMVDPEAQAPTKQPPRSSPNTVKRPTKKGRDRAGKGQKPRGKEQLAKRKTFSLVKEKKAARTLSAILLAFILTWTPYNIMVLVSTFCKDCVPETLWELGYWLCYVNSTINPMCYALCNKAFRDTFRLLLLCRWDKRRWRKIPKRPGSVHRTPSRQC

Values without a mark were called inactive. Results filed as inconclusive are left out. Calls of active or inactive are those of the source. Unless noted, calls follow the shape of the full dose curve.

Sequence of D(2) dopamine receptor (Homo sapiens) (P14416 whole entry, looked up): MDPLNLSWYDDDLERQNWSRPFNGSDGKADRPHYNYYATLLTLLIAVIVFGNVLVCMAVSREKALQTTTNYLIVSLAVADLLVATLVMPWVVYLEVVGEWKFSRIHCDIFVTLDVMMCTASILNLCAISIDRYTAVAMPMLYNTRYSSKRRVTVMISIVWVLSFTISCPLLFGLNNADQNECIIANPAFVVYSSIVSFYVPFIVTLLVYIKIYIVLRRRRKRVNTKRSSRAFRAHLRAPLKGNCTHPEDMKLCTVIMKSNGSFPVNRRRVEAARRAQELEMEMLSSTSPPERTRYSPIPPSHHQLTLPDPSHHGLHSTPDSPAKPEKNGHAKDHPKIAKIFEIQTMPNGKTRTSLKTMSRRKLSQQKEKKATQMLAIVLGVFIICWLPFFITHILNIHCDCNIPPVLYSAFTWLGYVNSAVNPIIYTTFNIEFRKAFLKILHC
Sequence of Beta-2 adrenergic receptor (Homo sapiens) (P07550 whole entry, looked up): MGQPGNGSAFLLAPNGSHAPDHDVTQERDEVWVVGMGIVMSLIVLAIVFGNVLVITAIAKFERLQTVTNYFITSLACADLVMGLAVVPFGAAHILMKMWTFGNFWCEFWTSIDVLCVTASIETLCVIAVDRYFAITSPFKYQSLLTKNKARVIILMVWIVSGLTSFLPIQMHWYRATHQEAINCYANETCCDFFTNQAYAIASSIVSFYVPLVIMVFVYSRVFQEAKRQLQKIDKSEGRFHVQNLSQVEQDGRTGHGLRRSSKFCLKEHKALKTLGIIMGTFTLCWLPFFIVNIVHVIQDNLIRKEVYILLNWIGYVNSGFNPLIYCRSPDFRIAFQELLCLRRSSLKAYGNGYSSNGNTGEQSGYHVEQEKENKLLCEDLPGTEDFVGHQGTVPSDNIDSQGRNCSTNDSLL
Sequence of KiSS-1 receptor (Homo sapiens) (Q969F8 whole entry, looked up): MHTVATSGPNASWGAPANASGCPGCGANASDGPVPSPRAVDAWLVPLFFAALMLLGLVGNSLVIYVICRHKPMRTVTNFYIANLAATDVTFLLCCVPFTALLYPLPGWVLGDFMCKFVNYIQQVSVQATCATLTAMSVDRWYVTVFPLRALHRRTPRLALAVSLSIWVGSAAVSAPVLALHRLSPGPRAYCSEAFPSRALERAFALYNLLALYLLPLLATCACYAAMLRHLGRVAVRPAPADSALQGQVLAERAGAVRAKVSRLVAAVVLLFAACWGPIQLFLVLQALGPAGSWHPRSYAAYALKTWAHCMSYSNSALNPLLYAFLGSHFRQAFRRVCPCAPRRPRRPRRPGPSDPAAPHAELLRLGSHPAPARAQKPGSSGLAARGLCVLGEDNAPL
Sequence of Gonadotropin-releasing hormone receptor (Homo sapiens) (P30968 whole entry, looked up): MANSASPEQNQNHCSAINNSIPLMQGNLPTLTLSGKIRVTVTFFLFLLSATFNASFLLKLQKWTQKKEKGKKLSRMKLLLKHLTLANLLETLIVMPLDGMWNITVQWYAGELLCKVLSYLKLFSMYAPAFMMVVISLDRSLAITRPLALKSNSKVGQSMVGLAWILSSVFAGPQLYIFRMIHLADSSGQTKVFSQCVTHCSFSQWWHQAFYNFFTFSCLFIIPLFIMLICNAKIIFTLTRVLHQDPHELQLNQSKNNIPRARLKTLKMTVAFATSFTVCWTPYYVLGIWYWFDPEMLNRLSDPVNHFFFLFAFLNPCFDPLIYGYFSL

As to `CCCCS(=O)(=O)Cl`, the Potency entry in [1], in assay [2], in [3], in assay [4], in [5] and in assay [6] was “inactive” throughout. Also, the Potency entry in [7], in [8], in assay [9], in [10], in assay [11] and in assay [12] was “inactive” throughout. Further, the Potency result in assay [13], in assay [14], in assay [15], in assay [16] and in assay [17] was “inactive” each time.

In the case of `C1CCC(C2CCCCC2)CC1`, the Potency entry in assay [1], in assay [2], in assay [18], in [4], in assay [19] and in assay [8] was “inactive” in each case. The Potency entry in [10], in assay [11], in assay [12], in [20], in [15] and in assay [16] was “inactive” throughout. In addition, the Potency result in [17] is “inactive”.

`CCS(=O)(=O)CCSP(=O)(OC)OC`: the Potency result in [1], in assay [18], in [19], in assay [7], in assay [9] and in assay [10] was “inactive” in each case. Moreover, the Potency result in assay [11], in [12], in [20], in [13], in assay [15] and in assay [16] was “inactive” each time. In addition, in assay [2], the Potency is 61.1 µM (active).

For the molecule `[CH3][Hg][Cl]`, the Potency in [1] is 6.09 µM (active); in [2], 2.43 µM (active); in assay [9], 36.3 µM (active); in assay [11], 38.8 µM (active). Also, the Potency result in [3], in assay [4], in assay [5], in assay [6], in assay [19] and in assay [7] was “inactive” in each case. Besides, the Potency result in assay [8], in assay [10], in [12], in [20], in assay [14] and in assay [16] was “inactive” throughout. Besides, the Potency entry in assay [17] is “inactive”.

For the molecule `CC(C)(C)NCC(O)c1cc(Cl)c(N)c(C(F)(F)F)c1` (configuration not stated), the Potency entry in assay [1], in [2], in assay [3], in assay [4], in [5] and in assay [6] was “inactive” each time. For the same molecule, the Potency result in assay [19], in assay [7], in [9], in assay [10], in [11] and in assay [12] was “inactive” throughout. Also, the Potency result in [20], in [14] and in assay [16] was “inactive” each time. In addition, the Potency in assay [17] was 0.0084 µM (active).

Regarding `Cc1ccc(N(SC(F)(Cl)Cl)S(=O)(=O)N(C)C)cc1`, the Potency is 27.3 µM (active) in assay [1]; 7.7 µM (active) in assay [2]; 34.7 µM (active) in assay [18]; 16.2 µM (active) in assay [19]; 49 µM (active) in [11]; 49 µM (active) in [20]. Moreover, in assay [17], the Potency is 3.06 µM (active). Further, the Potency entry in [5], in assay [6], in [8], in assay [9] and in [10] was “inactive” throughout.

As to `COP(=S)(OC)Oc1ccc(S(N)(=O)=O)cc1`, the Potency result in assay [1], in assay [2], in assay [18], in [4], in assay [19] and in assay [7] was “inactive” throughout. The Potency result in assay [8], in [10], in assay [12], in assay [20], in assay [13] and in [14] was “inactive” in each case. Besides, the Potency result in assay [15] and in assay [17] was “inactive” throughout.
